Screening data: PubChem BioAssay, Johns Hopkins Ion Channel Center
In the library only some 1.6% were active in any assay of this set; here they are far more common.
KCNQ2 inh: rat KCNQ2 potassium channel inhibitors, primary screen, cell-based, CHO-K1, FluxOR thallium flux, B-score; 20 min; hits give low values; B-score at 10 µM; 310,000 tested, 1.1% active; AID 2156, 2009;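 active = fluorescence ratio B-score at most minus 3 library SDs, with starting brightness B-score within 2 library SDs, cut at about -5.5 in these data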
KCNQ2 pot: potentiators of rat KCNQ2 potassium channel | 310,000 tested, 0.54% active | CHO-K1 KCNQ2, FluxOR thallium flux fluorescence; hits give high values | B-score at 10 µM | Potassium voltage-gated channel subfamily KQT member 2 (Rattus norvegicus), O88943;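 active = fluorescence ratio B-score at least 3 SD of library B-scores, with initial fluorescence B-score within 3 of them, cut at about 5.3 in these data; same plate scores as AID 2156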;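 note: B-score of peak minus minimum over baseline fluorescence ratio after K+ and Tl+ stimulus; positive B-score means potentiation of KCNQ2 with more thallium influx and brighter signal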
Kir21 conf inh: mouse Kir2.1 channel blockers, retest, confirmation, cell-based, FluxOR thallium flux, duplicate; shares compounds with KCNQ2 pot; Kir2.1-expressing cells, FluxOR thallium flux fluorescence; hits give low values; Tl flux remaining, % of negative control (hits give low values), % at 10 µM; 2,300 tested, 41% active; AID 2032, 2009;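 active = Primary-screen hit whose thallium flux fell at least 3 control SD below untreated wells in both duplicates, with normal baseline fluorescence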;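 note: 0% = blank wells without stimulus and 100% = stimulated no-compound controls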
HEK293 Tl flux: alters thallium flux in parental HEK293 cells, Kir2.1 counter-screen; FluxOR signal as % of negative control (100 = no effect), % at 10 µM; 2,300 tested, 19% active; AID 2105; shares compounds with KCNQ2 pot; FluxOR thallium flux fluorescence; 0% = unstimulated blank wells;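 active = dye signal at least 3 control SD above or below untreated wells in both duplicates, raw fluorescence within 3, either direction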;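 note: percent is based on the flux ratio of peak minus minimum fluorescence over baseline F0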
CHO-K1 Tl ctr: nonspecific thallium flux increase in parental CHO-K1, confirmation, counter-screen for KCNQ2 potentiator project, cell-based, FluxOR thallium flux, duplicate; shares compounds with KCNQ2 pot; AID 2282, 2010; 1,200 tested, 43% active; parental CHO-K1 cells, FluxOR thallium flux fluorescence; zero = vehicle mean+3SD, 100% = vehicle-minus-blank window; activity increase over 3SD of controls, % at 10 µM;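 active = signal rise of at least 3 SD above the untreated control mean, in both duplicate wells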;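 note: counter screen of KCNQ2 potentiator hits so any rise reflects channel-independent effects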
KCNQ1 pot spec: human KCNQ1 channel potentiation off-target, confirmation, selectivity assay for KCNQ2 potentiator project, cell-based, CHO, FluxOR thallium flux; shares compounds with KCNQ2 pot; CHO KCNQ1 stable, FluxOR thallium flux fluorescence; beyond 3SD, as % of vehicle-control signal; activation over 3SD threshold, % at 10 µM; 1,200 tested, 28% active; AID 2283, 2010;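 active = fluorescence ratio rise of at least 3 SD of vehicle wells above their mean, in both replicate wells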;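 note: 0% = vehicle mean plus 3 SD and 100% = vehicle minus unstimulated blank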
Target sequence (P51787 whole entry, looked up): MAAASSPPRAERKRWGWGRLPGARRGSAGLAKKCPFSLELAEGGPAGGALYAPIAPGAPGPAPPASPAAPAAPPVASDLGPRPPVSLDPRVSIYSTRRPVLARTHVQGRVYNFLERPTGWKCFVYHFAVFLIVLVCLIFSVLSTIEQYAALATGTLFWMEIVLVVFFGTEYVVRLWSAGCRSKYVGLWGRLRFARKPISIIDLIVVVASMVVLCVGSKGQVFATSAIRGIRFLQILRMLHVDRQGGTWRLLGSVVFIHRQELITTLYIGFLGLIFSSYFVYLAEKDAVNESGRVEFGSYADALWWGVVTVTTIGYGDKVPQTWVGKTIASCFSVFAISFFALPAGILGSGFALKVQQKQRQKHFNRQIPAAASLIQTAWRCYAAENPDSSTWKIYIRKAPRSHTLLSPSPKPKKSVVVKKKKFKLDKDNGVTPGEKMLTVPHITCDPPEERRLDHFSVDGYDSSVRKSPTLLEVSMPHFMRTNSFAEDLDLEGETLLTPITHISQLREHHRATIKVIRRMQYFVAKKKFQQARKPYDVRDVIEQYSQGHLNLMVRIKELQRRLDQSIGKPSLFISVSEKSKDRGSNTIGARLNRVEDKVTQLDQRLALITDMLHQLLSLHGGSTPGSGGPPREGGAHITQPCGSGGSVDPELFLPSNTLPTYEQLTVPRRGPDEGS
KCNQ2 pot confirm: rat KCNQ2 channel potentiators, confirmation, cell-based, CHO, FluxOR thallium flux, duplicate | shares compounds with KCNQ2 pot | CHO-KCNQ2 cells, FluxOR thallium flux fluorescence | potentiation, less the hit threshold, % at 10 µM | 1,200 tested, 68% active;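 active = fluorescence ratio rising 3 SD or more over the vehicle control mean in both replicates, plus primary screen hit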;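 note: peak minus minimum thallium fluorescence divided by baseline after K/Tl stimulus; 0% = vehicle mean plus 3 SD and 100% = vehicle minus unstimulated blank difference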
Kir2-1 sel: mouse Kir2.1 channel activation off-target, confirmation, selectivity assay for KCNQ2 potentiator project, cell-based, HEK293, FluxOR thallium flux; shares compounds with KCNQ2 pot; HEK293 Kir2.1, FluxOR thallium flux fluorescence; activity over 3SD threshold, % at 10 µM; 1,200 tested, 2% active;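 active = fluorescence ratio rise of at least 3 SD above the vehicle-control mean, seen in both replicates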;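 note: 0% = vehicle mean plus 3 SD and 100% = vehicle minus no-stimulus blank window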
KCNQ2 W236L MoA: potentiators of retigabine-insensitive KCNQ2 W236L, mechanism study for KCNQ2 potentiator project, cell-based, rat KCNQ2 W236L, CHO, automated patch clamp | 940 tested, 10% active | automated patch clamp current | shares compounds with KCNQ2 pot | current increase over 3SD of negative controls (%), hits give high values, % at 25 µM;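 active = current increase at least 3 SD of the untreated controls above them in both duplicate recordings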
The depositor's hits bear a star; i = inactive; / = not tested or not shown.

SMILES | KCNQ2 inh | KCNQ2 pot | Kir21 conf inh | HEK293 Tl flux | others
CC/C(=N/NC(=O)c1ccccc1O)c1c(C)[nH]n(-c2ccccc2)c1=O | i | 1.2 | / | /
O=C(O)CCCNC(=O)OCc1ccccc1 | i | / | / | /
O=C(COc1c(Br)cc(Br)cc1Br)N/N=C/c1ccco1 | i | 6.3* | i | i | CHO-K1 Tl ctr=-3;KCNQ1 pot spec=-8;KCNQ2 pot confirm=-4;Kir2-1 sel=-20
COc1ccc(C)cc1NC(=O)CCNS(=O)(=O)c1cccc(C(F)(F)F)c1 | i | / | / | /
COc1ccc(CN(C)C(=O)COC(=O)c2c(-c3ccccc3Cl)noc2C)cc1 | i | / | / | /
Cc1cnn(C(=O)c2cc(-c3ccccn3)nc3ccc(Cl)cc23)c1 | i | / | / | /
Cn1/c(=N\NC(=O)C2CCCCC2)sc2ccccc21 | i | 9.9* | i | i | CHO-K1 Tl ctr=-21;KCNQ1 pot spec=-9;KCNQ2 pot confirm=0.0*;Kir2-1 sel=-31;KCNQ2 W236L MoA=i
CCCCNC(=O)CNC(=S)N(Cc1ccc(C)cc1)Cc1ccco1 | i | 0.59 | / | /
CC(C)CC(C)NC(=O)c1ccc(C(F)(F)F)cc1 (configuration not stated) | i | 2.2 | / | /
O=C1Nc2ccccc2/C1=N/N=C/c1ccc(-c2ccc([N+](=O)[O-])cc2)o1 | i | / | / | /
N#CC1=C(N)Oc2cc(Nc3ccccc3)ccc2C1c1ccncc1 (configuration not stated) | i | / | / | /
CC(C)=CCC/C(C)=C/CC(C)(C)CNCCN1CCNCC1 | i | / | i | i
CCN(CC(=O)NCc1ccc(Cl)cc1)C(=O)COc1ccc(C)cc1C | i | / | / | /
CC(C)CCN(Cc1ccco1)S(=O)(=O)c1csc(C(N)=O)c1 | i | / | 58%* | i
CC1=NN(C(N)=S)C(=O)C1N=Nc1cccc(Cl)c1C (configuration not stated) | i | 40* | i | i | CHO-K1 Tl ctr=-6;KCNQ1 pot spec=-16;KCNQ2 pot confirm=110*;Kir2-1 sel=-36;KCNQ2 W236L MoA=i
COc1ccc(CC(=O)NC2CCSc3ccccc32)c(OC)c1 (configuration not stated) | i | / | 72%* | i
NC(=S)N/N=C1/CCSc2ccc3ccccc3c21 | i | 0.92 | / | /
COc1cccc2c1OCC/C2=N\NC(=O)COc1ccc(C)cc1 | i | 0.24 | / | /
Cc1ccc(S(=O)(=O)Nc2cc(C(C)C)c(O)cc2C)cc1 | i | / | 34%* | 71%*
Cc1c(Br)cc(C(=O)OC2CCN(C)CC2)c(C)c1C | i | 0.45 | 25%* | i
Cc1c(C(=O)N2CCC(C(N)=O)CC2)oc2ccc(Br)cc12 | i | 0.9 | / | /
CCOc1ccc(NC(C)c2cc(Cl)ccc2O)cc1 (configuration not stated) | i | 4.5 | / | /
CCOC(=O)c1c(-c2ccccc2)csc1NC(=O)CSc1nnc(C)s1 | i | / | / | /
CCN1C(=O)/C(=C2/Sc3ccccc3N2CC)S/C1=N\c1ncn[nH]1 | i | / | / | /
O=C(O)c1cccc(-c2ccc(/C=N/n3cnc4sc5c(c4c3=O)CCCC5)o2)c1 | i | 0.36 | / | /
SMILES | KCNQ2 inh | KCNQ2 pot | Kir21 conf inh | HEK293 Tl flux | others
Cc1cc(C)c2c(=O)n(CC(=O)NCCCN3CCOCC3)sc2n1 | i | 2.7 | / | /
COc1cccc(CN(CC(=O)NC2CCCC2)C(=O)c2csnn2)c1 | i | / | / | /
C/C(=N\NC(=O)c1cccc(Br)c1)c1cccnc1 | i | 0.02 | / | /
O=C(NCc1ccccc1)C1=C[C@H](C2CC2)C[C@H](OCCCCO)O1 | i | / | / | /
CCC1Oc2ccccc2C(=O)N(CC(=O)c2ccc3c(c2)OCCO3)C1=O (configuration not stated) | i | 0.01 | / | /
Cc1cc2occ(CC(=O)N(C)CC(=O)Nc3ccccc3Cl)c2cc1C | i | / | / | /
Cc1ccnc(NC(=O)C23CC4CC(CC(C4)C2)C3)c1 | i | 9.7* | i | i | CHO-K1 Tl ctr=-8;KCNQ1 pot spec=-13;KCNQ2 pot confirm=33*;Kir2-1 sel=-18;KCNQ2 W236L MoA=i
CCC(C)c1ccc(C(C)NC(=S)NC2CCCCC2)cc1 (configuration not stated) | i | 13* | / | / | CHO-K1 Tl ctr=57*;KCNQ1 pot spec=37*;KCNQ2 pot confirm=34*;Kir2-1 sel=-50;KCNQ2 W236L MoA=i
COc1ccc(/C=C/C(=O)O)cc1COc1cccc(C)c1 | i | 0.61 | / | /
CC(=O)N(CC(C)(C)CC=C(C)C)c1ccccc1 | i | / | 54%* | i
CC(Oc1ccccc1)C(=O)NC1=NCCS1 (configuration not stated) | i | 0.59 | / | /
C/C(=N/Nc1ccccc1[N+](=O)[O-])c1ccc(C)c([N+](=O)[O-])c1 | i | 0.55 | / | /
O=C(c1ccccc1NS(=O)(=O)c1cccc([N+](=O)[O-])c1)N1CCCC1 | i | 0.82 | / | /
COc1ccccc1C(=O)NNC(=O)C(=O)Nc1ccc(C)cc1 | i | 22* | i | 416%* | CHO-K1 Tl ctr=-21;KCNQ1 pot spec=25*;KCNQ2 pot confirm=47*;Kir2-1 sel=-17;KCNQ2 W236L MoA=i
Cc1ccc(S(=O)(=O)N2C(=O)/C(=C3\SC(=S)NC3=O)c3ccccc32)cc1 | i | 3.1 | / | /
COc1ccc(CCNC(=O)COc2ccc(N(C)S(=O)(=O)c3ccc(Cl)cc3)cc2)cc1 | -6.5* | -6.5 | i | i
